Bioassay records: PubChem, National Center for Advancing Translational Sciences (NCATS)
Pf growth 48h – Primary qHTS for delayed death inhibitors of the malarial parasite plastid, 48 hour incubation; P. falciparum luciferase growth in erythrocytes, 48 h; Potency, µM (top dose mostly 28.7 µM), without a hit: at the top dose activity change, negative = inhibition, usual class: inhibitors; 310,000 compounds, 5.9% hits; AID 504832, 2011; also: potency is read from the fitted curve at half-maximal effect; % is scaled to controls: 0 for no effect and ±100 for the full control effect
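Luciferase-expressing parasites in RBCs, 2% Hct / 0.1% parasitemia final; RPMI 1640 + 0.5% Albumax; 37 C, 5% CO2, one generation; luminescence read-out, lower signal = inhibition.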
Shiga inhibitor – A qHTS for Small Molecule Inhibitors of Shiga Toxin | inhibition, % at 38.7 µM | Vero cells, Shiga toxin protein synthesis inhibition reporter | 290,000 compounds, 9.2% hits; in the data active = inhibition mostly above about 28%, no sharp cut-off; inactive = mostly below about 43%; also: 0% is about no effect
Pf growth 96h – Primary qHTS for delayed death inhibitors of the malarial parasite plastid, 96 hour incubation | Potency, µM (top dose mostly 28.7 µM), without a hit: at the top dose activity change, negative = inhibition, hits mostly inhibitors | P. falciparum luciferase reporter growth, 96 h | 320,000 compounds, 6.9% hits; also: potency is read from the fitted curve at half-maximal effect; % is scaled to controls: 0 for no effect and ±100 for the full control effect
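Erythrocytes infected with luciferase-expressing P. falciparum were dispensed at 2% hematocrit and 0.05% parasitemia (final), then incubated with compounds 96 hours at 37 C in 5% CO2. Luminescence after detection reagent addition reported growth.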
HCV inh – qHTS Assay for Inhibitors of Hepatitis C Virus (HCV). Huh7.5.1 HCVcc-Cre infection, luciferase reporter, 44 h. Potency, µM (highest dose often 41.8 µM), for inactives: top-dose activity change, negative = inhibition, usual class: inhibitors. 340,000 compounds, 3.4% hits. AID 651820, 2012; also: potency is read from the fitted curve at half-maximal effect; % is scaled to controls: 0 for no effect and ±100 for the full control effect
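Whole-lifecycle infectious HCVcc-Cre system; cells 1,000/well, compound then virus (~0.5 moi) added 4 h after plating, 44 h culture. Luciferase read 15 sec following 15 min substrate incubation, room temp.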
CHX counter – Cycloheximide Counterscreen for Small Molecule Inhibitors of Shiga Toxin | 300,000 compounds, 12% hits | cell reporter, cycloheximide protein synthesis inhibition counterscreen | max response, %; in the data active = max response mostly above about 13%, no sharp cut-off; inactive = mostly below about 14%; also: read at 38.3 µM for the half of the compounds with a filed dose; 0% is about no effect
AMA1 RON2 block – qHTS for Inhibitors of AMA1-RON; Towards Development of Antimalarial Drug Lead: Primary Screen; 360,000 compounds, 0.2% hits; Plasmodium falciparum AMA1 (3D7) - RON2 peptide interaction; AID 720542, 2013; Potency, µM (titrated, usually from 58.2 µM), inactives show at the highest dose activity change, negative = inhibition, usual class: inhibitors; AlphaScreen AMA1-biotinylated RON2 peptide binding;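 also: potency is read from the fitted curve at half-maximal effect; 0% = vehicle wells and -100% = peptide control; nearly all actives have a fitted effect of over 45% in size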
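AMA1 (3D7) with his tag at 25 nM final met compounds first, then biotinylated RON2 peptide at 25 nM; detection used donor plus acceptor beads, 10 µg/mL apiece, read by AlphaScreen after 30 min at room temperature.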
* hit, by the source's call; ? = inconclusive; . = no result shown; + = active, no number; ! = not confirmed by another sample; [ ] = another dose, or the depositor's remark. Compounds with a hit are over-represented: about 21% of the library has one in this group of screens. Unless noted, calls follow the shape of the dose curve; as a rule, active = well fitted curve in the direction sought with a large enough effect; inconclusive = small, poorly fitted or top-dose-only effect, or another doubt; inactive = no such curve, though single readings can be large; an effect the other way counts as inactive or inconclusive.

SMILES | Pf growth 48h | Shiga inhibitor | Pf growth 96h | HCV inh | CHX counter | AMA1 RON2 block
N#Cc1ccc(CSc2nc(N)cc(N)n2)cc1 | -15.0% | 12.9 | -33.2% | 9.5% | 7.9* | 2.3%
CC(=O)c1c(C)oc2c1cc(O)c1ccccc12 | 33.4% | 31.2 | 27.6% | ? | 19.8* | 0.0%
CCOC(=O)Nc1ccc2c(COC(=O)c3ccccc3O)cc(=O)oc2c1 | 3.7% | 75.6* | -17.0% | ? | 27.1* | -6.3%
Cc1cc(/C=N/Nc2ncnc(N)c2[N+](=O)[O-])c(C)n1-c1ccccc1 | 27.4% | -2.4 | 0.0% | ? | 3.9 | 98.7%
CN(C)c1oc(-c2ccc(OCc3ccccc3)cc2)nc1C#N | -13.5% | 49.1* | 5.22µM* | ? | 31.2* | -28.5%
COc1ccc(-c2nsc(SCC(=O)Nc3cc(C)on3)n2)cc1 | 5.86µM* | 6.8 | ? | ? | 6.8 | 22.9%
Nc1c(N(C(=O)Nc2ccc(Cl)c(Cl)c2)C2CCCC2)c(=O)[nH]c(=O)n1Cc1ccccc1 | -23.4% | -6.2 | . | 11.2µM* | -5.9 | 15.5%
COc1ccc2c(C(=O)CN3CCSCC3)c[nH]c2c1 | -16.2% | 39.6* | 15.8% | 8.5% | 32.4* | 1.1%
CC1(C)CC(=O)C(C=Nc2ccccc2)=C(O)C1 | 25.5% | 52.2 | 1.6% | -6.5% | 26.0* | 12.4%
O=c1c(NCCc2ccccc2)c(-c2ccccc2)c1=O | 2.08µM* | 25.1 | -15.8% | -15.1% | 5.9 | 6.3%
COc1ccc(C2OC(=O)CC2C(=O)NCc2ccc(F)cc2)cc1OC (centres undefined) | 10.8% | 16.7 | 24.6% | 10.3% | 7.3 | -11.6%
Cn1ncc2c1NC(c1ccc(F)cc1)SCC2=O (centres undefined) | . | . | . | . | . | 44.4%
CCC1CN(C(=O)N2CCC(C(=O)NCCc3ccc(OC)cc3OC)CC2)c2ccccc2O1 (centres undefined) | ? | -1.6 | ? | 12.6µM* | -8.9 | -9.6%
Cc1nc2ccc(NC(=O)c3ccc(Cl)nc3)cc2s1 | -16.0% | 23.9 | ? | ? | 18.4* | 9.8%
CC(C)c1cc(CNC(=O)CCc2nnc(CCCc3ccccc3)o2)on1 | -12.9% | 57.5* | 17.5% | 0.8% | 30.4* | -8.9%
Cc1ccc(CCN2CC(C(=O)NC3CCC(C)CC3)CC2=O)cc1 (centres undefined) | . | . | . | . | . | -22.2%
COCCN(C(=O)CCC(=O)Nc1cc(C)on1)C(C(=O)NC1CCCC1)c1ccc(C(C)C)cc1 (centres undefined) | ? | -17.8 | ? | 17.9% | -3.5 | 8.5%
COc1ccc(NC(C)=O)cc1S(=O)(=O)N1CC=C(c2ccccc2)CC1 | . | . | . | 7.1% | . | -1.3%
Cc1ccc(NC(=O)c2cnn(-c3ccccc3)c2C)cc1C | 196.8% | 38.9 | -27.8% | ? | 15.5 | 3.0%
O=C(OCc1nnc(-c2ccc(Cl)cc2)o1)c1ccc(O)cc1 | -1.8% | 28.3* | 26.8% | 21.3% | 19.0* | 9.7%
CC(=O)Nc1ccc2c(c1)ncn2C1CCCCC1 | . | . | . | 12.2% | . | 0.9%
Cc1cc(C)nc(NN=C2CCCC2)n1 | 11.7µM* | 12.0 | ? | 10.2% | 5.3 | 46.0%
CCOc1ccc(CCNC(=O)C2CCC(=O)N2CCc2ccccc2)cc1OCC (centres undefined) | . | -23.9 | 13.1µM* | ? | -4.7 | -1.2%
CCOC(=O)COc1ccc(S(=O)(=O)NCc2ccncc2)cc1 | 8.7% | -7.9 | -2.2%[5.75 µM] | 14.0% | -2.5 | 11.7%
Cc1ccc(-c2cn3c(=O)cc(C)[nH]c3n2)cc1 | 143.6% | 48.8 | 393.1% | 2.3% | 26.1* | 1.9%
SMILES | Pf growth 48h | Shiga inhibitor | Pf growth 96h | HCV inh | CHX counter | AMA1 RON2 block
Nc1cc(-c2ccc(Br)cc2)nn1S(=O)(=O)c1cccc2nsnc12 | . | -13.3 | ? | 11.2µM* | 0.8 | -27.6%
COc1ccc2nc(N3CCCC(C(=O)NCCCN4CCN(C)CC4)C3)sc2c1 (centres undefined) | 7.7% | -2.1 | . | ? | 16.2 | -1.4%
COc1ccc(C(=O)N[C@H](C(=O)OCCCOC(=O)[C@@H](NC(=O)c2ccc(OC)cc2)C(C)C)C(C)C)cc1 | . | . | . | ? | . | -10.7%
CCc1ccc2c(CN(C)Cc3ccc(OC(F)F)c(OC)c3)cc(=O)oc2c1 | ? | -4.1 | ? | ? | -1.1 | 2.5%
Cc1cc(S(=O)(=O)NC2CCCCC2)ccc1OCC(=O)NCc1ccccn1 | 13.1µM* | 20.0 | ? | 17.2% | -3.3 | 0.0%
CCOC(=O)c1c(-c2ccccc2)csc1NC(=O)c1cc2ccccc2oc1=O | 12.3% | -2.6 | 13.1µM* | 13.7% | -3.8 | 1.2%
COc1ccc(CNC(=O)c2cc(S(=O)(=O)N3CCCCC3)ccc2N2CCOCC2)cc1OC | . | . | . | 11.9% | . | -6.5%
O=C(CSC(=S)N1CCOCC1)Nc1nc(=O)c2ccccc2s1 | 21.5% | 4.7 | 42.0% | 11.0% | 16.8 | .
COCC(=O)Nc1ccc(N2CCOCC2)c(S(=O)(=O)Nc2ccc(OC)cc2)c1 | . | . | . | ? | . | -4.2%
O=C(Nc1nc2ccc(F)cc2s1)C1CCCO1 (centres undefined) | 247.0% | 94.0* | 94.3% | 2.2% | 26.2* | 12.9%
COc1ccc2c(C)cc(SCC#N)nc2c1 | 26.2% | 24.4 | 13.5% | ? | 0.5 | 14.6%
C=CCc1cccc(/C=N/c2nc3ccccc3n2CC)c1O | 9.4% | 20.7 | -14.3% | -1.7% | -0.7 | 2.2%
O=c1c2ccccc2nc(-c2ccccc2)n1Cc1ccccc1 | 16.9% | 83.1* | -23.5% | 0.0% | 22.2 | 3.7%
C=CCCN(C(CC(C)C)C(=O)OC)S(=O)(=O)c1cc(Br)ccc1Br (centres undefined) | ? | 28.5 | ? | 5.6% | 29.9 | 19.6%
Cc1cc2nc(-c3ccccc3)cc(=O)n2[nH]1 | 12.8% | 31.4 | 84.8% | 14.1% | 21.0 | 28.6%
CC(C)(C)c1nc2ccccc2c2nnc(SCC(=O)Nc3nc4ccccc4s3)n12 | -4.7% | -15.2 | 34.6% | 12.6µM* | -0.2 | ?
COc1ccc(CNC(=O)c2cn(Cc3ccccc3OC)c(=O)s2)cc1 | . | . | . | . | . | -4.8%
